Results on seven sequences are retold here after paper PMC11006913.

Positions count from the first letter of the chain named.

Common to all, as to assay: PBM; 200 nM protein, PBS
What all share (conditions): dsDNA, one strand shown

Assay [1] addresses ALX4 (Homo sapiens, UniProt Q9H161 200-286).
The target in assay [2] is ALX4 (Homo sapiens, UniProt Q9H161 200-286, Q225E).
The target of assay [3] is ALX1 (Homo sapiens, UniProt Q15699 118-204, L144V).
Assay [4] has as its target ALX1 (Homo sapiens, UniProt Q15699 118-204, L144R).
Assay [5] deals with ALX1 (Homo sapiens, UniProt Q15699 118-204).
Sequence of ALX1 (Homo sapiens, UniProt Q15699 118-204) (Q15699 118-204): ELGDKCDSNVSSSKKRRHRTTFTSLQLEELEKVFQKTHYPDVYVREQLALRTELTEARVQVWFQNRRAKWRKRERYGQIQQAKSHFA
Assay [6] concerns the target MSX2 (Homo sapiens, UniProt P35548 130-214, R199I).
For assay [7], the target named is ALX3 (Homo sapiens, UniProt O95076 139-225, N203Q).
Sequence of ALX3 (Homo sapiens, UniProt O95076 139-225, N203Q) (O95076 139-225 N203Q): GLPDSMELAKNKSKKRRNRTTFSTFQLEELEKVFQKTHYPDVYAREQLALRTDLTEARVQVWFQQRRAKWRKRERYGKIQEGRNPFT
Assay [8] addresses MSX2 (Homo sapiens, UniProt P35548 130-214).
Assay [9] concerns the target ALX3 (Homo sapiens, UniProt O95076 139-225).
Assay [10] has as its target PROP1 (Homo sapiens, UniProt O75360 56-141).
The target of assay [11] is PROP1 (Homo sapiens, UniProt O75360 56-141, R99H).
Sequence of PROP1 (Homo sapiens, UniProt O75360 56-141, R99H) (O75360 56-141 R99H): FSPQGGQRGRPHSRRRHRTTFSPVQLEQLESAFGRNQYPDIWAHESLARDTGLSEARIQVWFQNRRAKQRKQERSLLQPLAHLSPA
Assay [12] has as its target ALX3 (Homo sapiens, UniProt O95076 139-225, L168Q).
Assay [13] concerns the target ALX3 (Homo sapiens, UniProt O95076 139-225, L168V).
The target in assay [14] is PROP1 (Homo sapiens, UniProt O75360 56-141, F88S).
Sequence of PROP1 (Homo sapiens, UniProt O75360 56-141, F88S) (O75360 56-141 F88S): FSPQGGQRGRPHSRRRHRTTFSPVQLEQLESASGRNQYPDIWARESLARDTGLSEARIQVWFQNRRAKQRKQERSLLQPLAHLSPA
Assay [15] concerns the target MSX2 (Homo sapiens, UniProt P35548 130-214, F161Y).
For assay [16], the target named is ALX3 (Homo sapiens, UniProt O95076 139-225, N203S).
Sequence of ALX3 (Homo sapiens, UniProt O95076 139-225, N203S) (O95076 139-225 N203S): as the sequence (O95076 139-225 N203Q) above, with Q65S counted along it
Assay [17] addresses T1, PAX4 (Homo sapiens, UniProt O43316 9-242, R200K).
T1 sequence: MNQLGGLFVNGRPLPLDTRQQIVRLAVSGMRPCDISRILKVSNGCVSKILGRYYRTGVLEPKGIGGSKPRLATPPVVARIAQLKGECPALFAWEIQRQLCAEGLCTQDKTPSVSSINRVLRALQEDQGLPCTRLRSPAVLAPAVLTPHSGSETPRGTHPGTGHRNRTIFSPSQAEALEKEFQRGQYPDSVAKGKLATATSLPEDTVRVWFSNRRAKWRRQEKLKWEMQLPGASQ

For assay [18], the target named is T2, PAX4 (Homo sapiens, UniProt O43316 9-242).
T2 sequence: T1 sequence with K192R

In assay [19] the target is HOXB6 (Homo sapiens, UniProt P17509 132-218, K202E).
Sequence of HOXB6 (Homo sapiens, UniProt P17509 132-218, K202E) (P17509 132-218 K202E): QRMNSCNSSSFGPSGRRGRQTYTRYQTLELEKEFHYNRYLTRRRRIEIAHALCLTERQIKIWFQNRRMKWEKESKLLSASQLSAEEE
Assay [20] concerns the target T3, PAX4 (Homo sapiens, UniProt O43316 9-242, R200Q).
T3 sequence: T1 sequence with K192Q

Assay [21] has as its target T4, PAX4 (Homo sapiens, UniProt O43316 9-242, F177V).
T4 sequence: T1 sequence with F169V, K192R

The target in assay [22] is T5, PAX4 (Homo sapiens, UniProt O43316 9-242, F177Y).
T5 sequence: T1 sequence with F169Y, K192R

The target of assay [23] is T6, PAX4 (Homo sapiens, UniProt O43316 9-242, R227W).
T6 sequence: T1 sequence with K192R, R219W

The target in assay [24] is HOXB6 (Homo sapiens, UniProt P17509 132-218).
Sequence of HOXB6 (Homo sapiens, UniProt P17509 132-218) (P17509 132-218): as the sequence (P17509 132-218 K202E) above, with E71K counted along it
In assay [25] the target is PRRX1 (Homo sapiens, UniProt P54821 80-166, F113S).
Sequence of PRRX1 (Homo sapiens, UniProt P54821 80-166, F113S) (P54821 80-166 F113S): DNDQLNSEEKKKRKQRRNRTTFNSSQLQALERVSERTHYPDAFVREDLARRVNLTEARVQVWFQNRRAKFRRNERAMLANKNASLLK
Assay [26] concerns the target HOXA2 (Homo sapiens, UniProt O43364 129-215, R185T).
The target in assay [27] is HOXA2 (Homo sapiens, UniProt O43364 129-215, R185K).
Sequence of HOXA2 (Homo sapiens, UniProt O43364 129-215, R185K) (O43364 129-215 R185K): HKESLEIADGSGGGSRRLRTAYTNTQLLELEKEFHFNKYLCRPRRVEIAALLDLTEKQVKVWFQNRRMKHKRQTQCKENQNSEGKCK
Assay [28] concerns the target HOXA2 (Homo sapiens, UniProt O43364 129-215, Y150S).
Assay [29] concerns the target PRRX1 (Homo sapiens, UniProt P54821 80-166).
Assay [30] deals with HOXA2 (Homo sapiens, UniProt O43364 129-215).
Sequence of HOXA2 (Homo sapiens, UniProt O43364 129-215) (O43364 129-215): as the sequence (O43364 129-215 R185K) above, with K57R counted along it

Sequence of ALX4 (Homo sapiens, UniProt Q9H161 200-286) (Q9H161 200-286): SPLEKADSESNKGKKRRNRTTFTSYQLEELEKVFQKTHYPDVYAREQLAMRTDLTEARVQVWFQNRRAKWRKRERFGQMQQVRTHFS
Sequence of ALX4 (Homo sapiens, UniProt Q9H161 200-286, Q225E) (Q9H161 200-286 Q225E): as the sequence (Q9H161 200-286) above, with Q26E counted along it
Sequence of ALX1 (Homo sapiens, UniProt Q15699 118-204, L144R) (Q15699 118-204 L144R): as the sequence (Q15699 118-204) above, with L27R counted along it
Sequence of ALX1 (Homo sapiens, UniProt Q15699 118-204, L144V) (Q15699 118-204 L144V): as the sequence (Q15699 118-204) above, with L27V counted along it
Sequence of MSX2 (Homo sapiens, UniProt P35548 130-214, F161Y) (P35548 130-214 F161Y): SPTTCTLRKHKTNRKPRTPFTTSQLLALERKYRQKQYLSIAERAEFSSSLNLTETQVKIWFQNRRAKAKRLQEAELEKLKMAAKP
Sequence of MSX2 (Homo sapiens, UniProt P35548 130-214, R199I) (P35548 130-214 R199I): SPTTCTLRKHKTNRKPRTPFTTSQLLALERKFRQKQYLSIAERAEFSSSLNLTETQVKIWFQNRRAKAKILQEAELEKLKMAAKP
Sequence of MSX2 (Homo sapiens, UniProt P35548 130-214) (P35548 130-214): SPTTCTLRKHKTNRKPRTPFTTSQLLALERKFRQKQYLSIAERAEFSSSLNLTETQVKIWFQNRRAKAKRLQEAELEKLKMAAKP
Sequence of PROP1 (Homo sapiens, UniProt O75360 56-141) (O75360 56-141): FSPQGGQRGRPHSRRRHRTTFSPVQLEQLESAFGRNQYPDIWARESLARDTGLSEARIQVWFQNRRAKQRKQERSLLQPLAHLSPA
Sequence of HOXA2 (Homo sapiens, UniProt O43364 129-215, Y150S) (O43364 129-215 Y150S): as the sequence (O43364 129-215 R185K) above, with Y22S, K57R counted along it
Sequence of HOXA2 (Homo sapiens, UniProt O43364 129-215, R185T) (O43364 129-215 R185T): as the sequence (O43364 129-215 R185K) above, with K57T counted along it
Sequence of ALX3 (Homo sapiens, UniProt O95076 139-225) (O95076 139-225): as the sequence (O95076 139-225 N203Q) above, with Q65N counted along it
Sequence of ALX3 (Homo sapiens, UniProt O95076 139-225, L168V) (O95076 139-225 L168V): as the sequence (O95076 139-225 N203Q) above, with L30V, Q65N counted along it
Sequence of ALX3 (Homo sapiens, UniProt O95076 139-225, L168Q) (O95076 139-225 L168Q): as the sequence (O95076 139-225 N203Q) above, with L30Q, Q65N counted along it
Sequence of PRRX1 (Homo sapiens, UniProt P54821 80-166) (P54821 80-166): as the sequence (P54821 80-166 F113S) above, with S34F counted along it

In the case of GACTGGAC, the binding signal with ALX4 [1] was 7.98 upbm affinity estimate (log intensity, higher = more binding, comparable within an allelic series); with ALX4 [2] it was 8.14 upbm affinity estimate (log intensity, higher = more binding, comparable within an allelic series); with ALX1 [3], 6.55 upbm affinity estimate (log intensity, higher = more binding, comparable within an allelic series); with ALX1 [4], 6.42 upbm affinity estimate (log intensity, higher = more binding, comparable within an allelic series); in the assay with ALX1 [5], 6.44 upbm affinity estimate (log intensity, higher = more binding, comparable within an allelic series).

Consider ACGGAGGC, for which the binding signal with ALX4 [1] is 8.04 upbm affinity estimate (log intensity, higher = more binding, comparable within an allelic series); with ALX4 [2] it was 8.29 upbm affinity estimate (log intensity, higher = more binding, comparable within an allelic series); in the assay with MSX2 [6] it was 9.59 upbm affinity estimate (log intensity, higher = more binding, comparable within an allelic series); in the assay with ALX3 [7] it was 7.76 upbm affinity estimate (log intensity, higher = more binding, comparable within an allelic series); in the assay with MSX2 [8] it was 9.53 upbm affinity estimate (log intensity, higher = more binding, comparable within an allelic series); with ALX3 [9], 7.71 upbm affinity estimate (log intensity, higher = more binding, comparable within an allelic series). In addition, the binding signal was 6.67 upbm affinity estimate (log intensity, higher = more binding, comparable within an allelic series) with PROP1 [10]; 6.65 upbm affinity estimate (log intensity, higher = more binding, comparable within an allelic series) with PROP1 [11]; 7.84 upbm affinity estimate (log intensity, higher = more binding, comparable within an allelic series) with ALX3 [12]; 7.82 upbm affinity estimate (log intensity, higher = more binding, comparable within an allelic series) with ALX3 [13]; 6.49 upbm affinity estimate (log intensity, higher = more binding, comparable within an allelic series) in the assay with PROP1 [14]; 9.52 upbm affinity estimate (log intensity, higher = more binding, comparable within an allelic series) in the assay with MSX2 [15]. For the same sequence, the binding signal with ALX3 [16] is 7.76 upbm affinity estimate (log intensity, higher = more binding, comparable within an allelic series).

For the sequence AAGGGGGA, the binding signal was 9.21 upbm affinity estimate (log intensity, higher = more binding, comparable within an allelic series) with PAX4 [17]; 9.23 upbm affinity estimate (log intensity, higher = more binding, comparable within an allelic series) with PAX4 [18]; 8.87 upbm affinity estimate (log intensity, higher = more binding, comparable within an allelic series) with HOXB6 [19]; 9.23 upbm affinity estimate (log intensity, higher = more binding, comparable within an allelic series) with PAX4 [20]; 9.11 upbm affinity estimate (log intensity, higher = more binding, comparable within an allelic series) in the assay with PAX4 [21]; 9.2 upbm affinity estimate (log intensity, higher = more binding, comparable within an allelic series) in the assay with PAX4 [22]. The binding signal in the assay with PAX4 [23] was 9.25 upbm affinity estimate (log intensity, higher = more binding, comparable within an allelic series); with HOXB6 [24] it was 8.75 upbm affinity estimate (log intensity, higher = more binding, comparable within an allelic series).

For the sequence GCTGCAGC, the binding signal was 9.33 upbm affinity estimate (log intensity, higher = more binding, comparable within an allelic series) in the assay with PAX4 [17]; 9.31 upbm affinity estimate (log intensity, higher = more binding, comparable within an allelic series) in the assay with PRRX1 [25]; 9.16 upbm affinity estimate (log intensity, higher = more binding, comparable within an allelic series) in the assay with PAX4 [18]; 7.32 upbm affinity estimate (log intensity, higher = more binding, comparable within an allelic series) with HOXA2 [26]; 9.55 upbm affinity estimate (log intensity, higher = more binding, comparable within an allelic series) with MSX2 [6]; 9.38 upbm affinity estimate (log intensity, higher = more binding, comparable within an allelic series) with PAX4 [20]. The binding signal was 10.3 upbm affinity estimate (log intensity, higher = more binding, comparable within an allelic series) in the assay with HOXA2 [27]; 9.33 upbm affinity estimate (log intensity, higher = more binding, comparable within an allelic series) with PAX4 [21]; 9.49 upbm affinity estimate (log intensity, higher = more binding, comparable within an allelic series) with MSX2 [8]; 9.42 upbm affinity estimate (log intensity, higher = more binding, comparable within an allelic series) with PAX4 [22]; 9.48 upbm affinity estimate (log intensity, higher = more binding, comparable within an allelic series) in the assay with MSX2 [15]; 9.46 upbm affinity estimate (log intensity, higher = more binding, comparable within an allelic series) with PAX4 [23]. Besides, the binding signal in the assay with HOXA2 [28] was 10.6 upbm affinity estimate (log intensity, higher = more binding, comparable within an allelic series); with PRRX1 [29], 9.11 upbm affinity estimate (log intensity, higher = more binding, comparable within an allelic series); with HOXA2 [30], 6.95 upbm affinity estimate (log intensity, higher = more binding, comparable within an allelic series).

On to GAGAGGCA, for which the binding signal with ALX4 [1] was 8.02 upbm affinity estimate (log intensity, higher = more binding, comparable within an allelic series); with ALX4 [2], 8.16 upbm affinity estimate (log intensity, higher = more binding, comparable within an allelic series).

As for TGCCAGCA, the binding signal in the assay with ALX4 [1] was 8.19 upbm affinity estimate (log intensity, higher = more binding, comparable within an allelic series); in the assay with ALX4 [2], 8.28 upbm affinity estimate (log intensity, higher = more binding, comparable within an allelic series); with PROP1 [10], 6.8 upbm affinity estimate (log intensity, higher = more binding, comparable within an allelic series); with PROP1 [11], 6.79 upbm affinity estimate (log intensity, higher = more binding, comparable within an allelic series); in the assay with PROP1 [14], 6.93 upbm affinity estimate (log intensity, higher = more binding, comparable within an allelic series).

With ACCCTCGG, the binding signal with ALX4 [1] was 8.1 upbm affinity estimate (log intensity, higher = more binding, comparable within an allelic series); with ALX4 [2], 8.11 upbm affinity estimate (log intensity, higher = more binding, comparable within an allelic series); with ALX1 [3], 6.49 upbm affinity estimate (log intensity, higher = more binding, comparable within an allelic series); in the assay with ALX1 [4], 6.58 upbm affinity estimate (log intensity, higher = more binding, comparable within an allelic series); in the assay with ALX1 [5], 6.48 upbm affinity estimate (log intensity, higher = more binding, comparable within an allelic series).
